The campaign covered roughly 330,000 compounds. About 230 (0.07%) were called active. This excerpt belongs to a sample that is enriched for actives. Unmarked numbers belong to inactive results.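 Rule for the calls: active = more than half of a compound's replicate wells show inhibition beyond 50%, single wells judged on their own value; inconclusive = some, but no more than half, of replicates pass 50% inhibition; inactive = no replicate passes 50% inhibition.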

In the experiment the target is Lysine-specific demethylase 4C (Homo sapiens) (UniProt Q9H3R0). The experiment can be described thus: JMJD2C H3K9me3 demethylation blockers – biochemical, fluorescence, DELFIA europium, primary screen (AID 2099).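 Note: signal counts dimethyl H3K9 product captured on neutravidin plate; 0% = median of DMSO wells and 100% = 0.3 times that DMSO median.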 Particulars: GST-JMJD2C(1-420) H3K9me3 demethylation, at 2.35 µM, active compounds read high.
Lysine-specific demethylase 4C (Homo sapiens), sequence (Q9H3R0 1-420 limits assumed): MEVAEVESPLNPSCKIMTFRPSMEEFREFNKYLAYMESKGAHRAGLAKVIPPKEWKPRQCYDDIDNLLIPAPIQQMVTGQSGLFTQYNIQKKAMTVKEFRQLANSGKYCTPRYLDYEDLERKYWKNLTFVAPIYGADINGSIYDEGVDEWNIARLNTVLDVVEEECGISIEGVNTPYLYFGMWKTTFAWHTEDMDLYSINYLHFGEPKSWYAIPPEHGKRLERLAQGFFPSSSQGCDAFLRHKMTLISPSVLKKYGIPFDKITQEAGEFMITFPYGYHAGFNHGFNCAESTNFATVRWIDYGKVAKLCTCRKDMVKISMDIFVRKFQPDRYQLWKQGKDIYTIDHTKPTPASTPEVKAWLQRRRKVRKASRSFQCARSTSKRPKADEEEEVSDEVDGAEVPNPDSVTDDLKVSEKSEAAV
With `O=C(CN1CCCCCC1)Nc1ccc(Br)cc1Br`, the inhibition is 7.23%.

For the compound `CCc1nc2cccnc2n1-c1ccc(C(=O)O)cc1`, the inhibition was 3.28%.

Turning to `COC(C[C@@H](O)[C@H](C)[C@H](O)COCc1ccccc1)OC`, the inhibition is 13.4%.

`CC(=O)NC1=NN(C(C)=O)C(C)(c2ccc(Cl)s2)S1` (configuration not stated): the inhibition was -13.4%.

With `CCOc1ccccc1NC(=O)NC1CCCCCCC1`, the inhibition was 3.73%.

Turning to `CC(C)CN(C(=O)Cn1c(=O)cnc2ccccc21)C1CCS(=O)(=O)C1` (configuration not stated), the inhibition was 2.23%.

`Nc1nc(SCC(=O)Nc2cc(C(F)(F)F)ccc2Cl)[nH]c(=O)c1NC(=O)c1ccco1`: the inhibition was 6.68%.

For `CC(=O)Nc1ccc(Nc2ncnc3c2nnn3Cc2ccccc2Cl)cc1`, the inhibition is 1.4%.

Consider `CCc1ccc(N2CC(C(=O)N3CCCCCC3)CC2=O)cc1` (configuration not stated), for which the inhibition was 1.98%.

On to `CCCC(=O)N1CCN(c2nnc(-c3ccc(C)cc3)c3ccccc23)CC1`, for which the inhibition was -13.5%.

In the case of `Cc1ccc2nc(C)c3c(c2c1)N(c1ccccc1)CC3`, the inhibition was 0.549%.

In the case of `O=C(NCc1ccc(F)cc1)C(c1ccccc1)N(C(=O)c1csnn1)C1CC1` (configuration not stated), the inhibition was -35.4%.

In the case of `COc1ccc(C)cc1S(=O)(=O)Nc1cc2c3c(c1)CCC(=O)N3CCC2`, the inhibition was -0.171%.

Consider `N#Cc1c(N2CCCCC2)nc(N)c2c(N)nc(SCC(=O)O)cc12`, for which the inhibition was 65.6% (active).

Consider `O=C(Nc1ccc(S(=O)(=O)Nc2ccccn2)cc1)c1ccccc1`, for which the inhibition was -2.52%.

Take `Cc1ccc(-n2c(CNc3ccc(F)cc3)nnc2SCC(=O)N2CCOCC2)cc1`: the inhibition was 0.71%.

With `CC(C)(C)NC(=O)NC(=O)CN1CCC(Cc2ccccc2)CC1`, the inhibition is -22.7%.

Regarding `CCOC(=O)C1=C(COC(=O)[C@H](C)NS(=O)(=O)c2ccccc2F)NC(=O)NC1C` (some centres not stated), the inhibition is 0.99%.

With `Cc1ccc(C)c(NC(=O)CCC(=O)N/N=C2/CC(=O)CC(C)(C)C2)c1`, the inhibition was 3.28%.

On to `COc1ccc(-c2nnc(SC(=O)N3c4ccccc4Sc4ccccc43)o2)cc1`, for which the inhibition was -0.278%.

Consider `Cc1ccc(C2=NN(C)c3nc4ccccc4n3C2)cc1`, for which the inhibition is 4.06%.

Take `C=CCSc1nc(Cc2ccc(Cl)cc2)nc2ccccc12`: the inhibition was -13.3%.

In the case of `CCC(=O)NC(Nc1cc(C)ccn1)(C(F)(F)F)C(F)(F)F`, the inhibition is -10.4%.

Take `COC(=O)C1C(=O)CC(C)(O)C(C(=O)OC)C1c1ccc2c(c1)OCO2` (configuration not stated): the inhibition is -4.99%.

As to `CCC(CO)Oc1cc(NCc2ccccc2)c2ncn(C3CCCC3)c2c1` (configuration not stated), the inhibition is -1.07%.

Consider `Cc1nn(Cc2ccc(F)cc2)c(C)c1NC(=O)c1noc2c1CCc1ccccc1-2`, for which the inhibition was -8.11%.

As to `Nc1nc(NCC(=O)O)nc(N2CCCCCC2)c1[N+](=O)[O-]`, the inhibition is 21.9%.

In the case of `COc1cc(CNCc2ccc3c(c2)OCO3)c([N+](=O)[O-])cc1OC`, the inhibition was 1.62%.

For the compound `CN(CCCC(=O)Nc1nccs1)S(=O)(=O)c1ccc(Cl)cc1`, the inhibition was 9.62%.

In the case of `CCCC(=O)N1CCC(CCC(=O)NC2CC2)CC1`, the inhibition is 33.1%.

As to `CCN1CCC2(CC1)N=C(c1ccc(F)cc1)C(=S)N2C(=O)c1ccc(C)cc1`, the inhibition was -5.72%.

Take `CCOC(=O)c1ccc(NC(=S)N2CCN(c3ccccn3)CC2)cc1`: the inhibition is 21.6%.

For the compound `O=c1cc(-c2ccccc2)[nH]c2cc(F)ccc12`, the inhibition was 0.818%.

`CN1CCN(S(=O)(=O)c2cccc(C(=O)Nc3cccc(S(N)(=O)=O)c3)c2)CC1`: the inhibition was -5.59%.

On to `CN(C)/C=N/c1cc(=O)n(C)c(=O)n1CC1CC1`, for which the inhibition is -0.734%.

Turning to `COC(=O)c1c(NC(=O)CN(c2ccc(C)c(C)c2)S(C)(=O)=O)sc2c1CCCC2`, the inhibition is 5.54%.

Take `CN(C)c1nc(N)nc(CSc2nnnn2-c2cccc3ccccc23)n1`: the inhibition is -13.8%.

Take `CCCCn1c(N)c(N(CC(C)C)C(=O)c2cccc(S(=O)(=O)N3CC(C)OC(C)C3)c2)c(=O)[nH]c1=O` (configuration not stated): the inhibition was -2.81%.

In the case of `COc1ccc(-c2nc3n(c(=O)c2C#N)CCS3)c(OC)c1`, the inhibition was -2.02%.

Regarding `O=C(N1CCCCC1)N1CCN(C(=O)N2CCCCC2)CC1`, the inhibition was -0.997%.

As to `COc1cc(NC(=O)c2ccccc2)c(OC)cc1NC(=O)Cc1ccccc1`, the inhibition was 0.759%.

As for `Cc1[nH]c(C)c(S(=O)(=O)N2CCN(c3cccc(C(F)(F)F)c3)CC2)c1C(=O)N1CCCCC1`, the inhibition was 30%.

`CSc1ccccc1NC(=O)c1cc(C2CC2)on1`: the inhibition was 4.43%.

Take `Cc1ccc2oc(C(=O)N3CCN(C)C[C@@H]3C(C)C)c(C)c2c1`: the inhibition was -21.1%.

In the case of `CCC(CO)Oc1cc(NC(=O)c2cccc3ccccc23)c2ncn(C(C)C)c2c1` (configuration not stated), the inhibition is 51.8% (active).

For the compound `CCC(C)(C(=O)NC1CCCCC1)N(C)C(=O)c1ccc2c(c1)OCO2` (configuration not stated), the inhibition was 10.3%.

Turning to `Cc1ccnc(NC(=O)CCNS(=O)(=O)c2ccc(C)c(C)c2)c1`, the inhibition is 7.52%.

`Cc1cc(NC(=O)CCC(=O)N(Cc2ccccc2)C(C(=O)NC2CCCC2)c2ccc(C)o2)no1` (configuration not stated): the inhibition is -25.8%.

As for `O=C(CSCc1c(Cl)cccc1Cl)NN1C(=O)c2ccccc2C1=O`, the inhibition was -14.7%.

Consider `CN(CC1CCCO1)S(=O)(=O)c1ccc(C(=O)Nc2ccc([N+](=O)[O-])cc2)cc1` (configuration not stated), for which the inhibition is -19.5%.

With `Cc1ccsc1/C=N/n1c(=S)[nH]nc(C)c1=O`, the inhibition was -1.06%.

As for `COc1ccc(C(CC(=O)c2ccccc2)S(=O)(=O)c2ccccc2)cc1` (configuration not stated), the inhibition is -0.656%.

With `CC1CCCCC1NC(=O)Cn1cnc2c1c(=O)n(C)c(=O)n2C` (configuration not stated), the inhibition is 6.58%.

As for `COc1ccccc1CCC(=O)NNC(=O)c1ccncc1`, the inhibition is -2.82%.

Consider `C/C=C/C(=O)Nc1nnc(C(C)C)s1`, for which the inhibition was -0.768%.

With `CCC(=O)N1c2ccc(S(=O)(=O)NCc3ccco3)cc2CC1C` (configuration not stated), the inhibition is 15.7%.

On to `CCCCc1ccc(S(N)(=O)=O)cc1`, for which the inhibition is 1.85%.

Usually inhibition stands for the change of the read-out against control, counted positive when it falls.

The values above are taken from PubChem BioAssay AID2099 (Broad Institute, 2009).
